Screens from PubChem BioAssay.
Most compounds without a hit are left out; they make up all but 2.5% or so of the library.
PG9 Ab binder = PG9 antibody binding by small molecule | 360,000 compounds, 0.43% hits | TR-FRET gp120-PG9 antibody binding | inhibition, % at 6.7 µM; in the data active means inhibition above about 8.5%
rCAG binder = molecules binding r(CAG) RNA repeats; r(CAG) RNA repeat, TO-PRO-1 dye displacement fluorescence; inhibition, % at 3 µM; 370,000 compounds, 1.3% hits; AID 651821;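 active means inhibition above the plate cutoff, the mean of all test compounds on that plate plus 3 SD, cut at about 35% in these data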;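 further: 0% = DMSO alone and 100% = 100 µM mitoxantrone as full dye displacement; higher means more dye released from RNA so lower well fluorescence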
Exocytosis inh = lytic granule exocytosis inhibition. AID 651702. TALL-104 LAMP-1 surface exposure, flow cytometry; cells stimulated with thapsigargin and PMA. 360,000 compounds, 0.66% hits. inhibition, % at 10 µM;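 active means inhibition above about 55%, limit read from the data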
ABCB6 inh MLPCN = human ABCB6 transporter inhibition | K562-ABCB6 porphyrin accumulation, flow cytometry, 1 h; stronger effect = lower value | fluorescence ratio to DMSO, % at 10 µM | 360,000 compounds, 0.19% hits | AID 602162;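 active means fluorescence ratio to DMSO below 75%, the collection mean minus 3 SD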;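 further: signal is porphyrin accumulated inside mitochondria; 100% equals median channel fluorescence of DMSO control wells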
Target sequence (Q9NP58 whole entry, looked up): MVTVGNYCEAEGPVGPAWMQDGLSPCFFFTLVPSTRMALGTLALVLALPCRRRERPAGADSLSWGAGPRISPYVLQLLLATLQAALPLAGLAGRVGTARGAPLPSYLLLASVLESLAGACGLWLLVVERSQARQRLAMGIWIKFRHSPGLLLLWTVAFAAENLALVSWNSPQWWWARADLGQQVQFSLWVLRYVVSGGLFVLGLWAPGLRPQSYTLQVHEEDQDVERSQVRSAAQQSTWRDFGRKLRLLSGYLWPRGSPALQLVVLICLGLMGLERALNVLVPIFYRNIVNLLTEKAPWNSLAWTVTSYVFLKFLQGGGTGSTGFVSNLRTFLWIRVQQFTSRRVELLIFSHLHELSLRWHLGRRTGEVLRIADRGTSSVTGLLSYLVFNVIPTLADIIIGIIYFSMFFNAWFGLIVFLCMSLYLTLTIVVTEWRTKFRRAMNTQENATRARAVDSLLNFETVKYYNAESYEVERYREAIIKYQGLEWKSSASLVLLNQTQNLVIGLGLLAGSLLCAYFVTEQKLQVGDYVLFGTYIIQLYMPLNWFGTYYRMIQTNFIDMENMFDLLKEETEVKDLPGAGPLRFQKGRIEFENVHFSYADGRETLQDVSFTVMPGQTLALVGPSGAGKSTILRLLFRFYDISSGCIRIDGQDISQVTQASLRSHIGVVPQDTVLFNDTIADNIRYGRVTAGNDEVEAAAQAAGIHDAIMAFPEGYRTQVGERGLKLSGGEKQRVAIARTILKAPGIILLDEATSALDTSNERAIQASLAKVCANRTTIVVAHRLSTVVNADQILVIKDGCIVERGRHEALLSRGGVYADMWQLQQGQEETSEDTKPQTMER
rCAG binder conf = r(CAG) RNA repeat binding, confirmation; shares compounds with rCAG binder; TO-PRO-1 dye displacement fluorescence; inhibition, % at 3 µM; 4,300 compounds, 70% hits; AID 652065;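 active means inhibition above a per-plate cutoff, the mean inhibition of sample wells plus 3 SD, cut at about 35% in these data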;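 further: loss of TO-PRO-1 fluorescence as compound displaces dye from 1x1 AA loop RNA; 0% = DMSO only wells and 100% = 100 µM mitoxantrone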
dCAG dye counter = disrupts DNA CAG TO-PRO-1 complex, flagging rCAG hits. 4,300 compounds, 94% hits. shares compounds with rCAG binder. inhibition, % at 3 µM. d(CAG) DNA oligo TO-PRO-1 dye displacement, fluorescence;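 active means inhibition above its plate's cutoff, the mean test-well inhibition plus 3 SD, cut at about 4.8% in these data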;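 further: 0% = DNA dye mix with DMSO and 100% = 100 µM mitoxantrone; hits displace the dye from DNA and so lower well fluorescence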
dCAG dye DR = DNA CAG dye complex inhibition, dose response counter-screen. 250 compounds, 20% hits. DNA CAG/GTC duplex TO-PRO-1 dye displacement fluorescence. shares compounds with rCAG binder. IC50, µM; in the data active means IC50 below about 10 µM
Numbers without * were called inactive; i = inactive; . = no result given.

SMILES	PG9 Ab binder	rCAG binder	Exocytosis inh	ABCB6 inh MLPCN	rCAG binder conf	dCAG dye counter	others
CC(/C=C1\SC(=S)N(NS(=O)(=O)c2ccc(C)cc2)C1=O)=C\c1ccccc1	-2	62*	3	95	87*	60*
COc1cc(OC)cc(C(=O)NC(=S)Nc2ccc(Cl)c(C(=O)O)c2)c1	2	14	4	102	.	.
COc1ccccc1NC(=O)c1cc2ccc(O)cc2o/c1=N\O	-1	46*	-4	114	27	7.5*
Cc1cccc2cc(C#N)c(NCc3ccccc3)nc12	1	0	-2	94	.	.
CC(=O)N1[C@H](Cc2ccccc2)C=C[C@]1(C)C(=O)NCc1ccccn1	-1	-3	-7	103	.	.
COc1cc(Br)c(/C=C/c2ccc3cccc(O)c3n2)cc1OC	-1	14	-3	103	.	.
Cc1cc(=O)oc2cc(OCC(=O)NC3CCCCC3)ccc12	-3	-2	-7	103	.	.
COc1ccccc1CNC(=O)CN1CCN(S(=O)(=O)c2cccs2)CC1	-2	-4	0	102	.	.
O=C(CN1c2cccc3cccc(c23)S1(=O)=O)Nc1ccccc1Br	0	6	28	97	.	.
O=C1NC[C@H](CC2CCCCC2)N(CCc2cccc(F)c2)C1=O	-1	-5	-4	98	.	.
Cc1ccc2c(c1)CCCN2S(=O)(=O)c1cccc(C(=O)Nc2ccccc2C(=O)O)c1	0	83*	-24	105	85*	63*
Cc1ccc(CNC(=O)C(C)OC(=O)c2ccco2)cc1 (stereo unspecified)	4	56*	0	98	2	-1
N#Cc1c(-c2ccc(F)cc2)cc(-c2cccs2)nc1SCC(=O)O	0	56*	-20	98	45*	14*
Cc1onc(-c2ccc(Cl)cc2)c1-c1ccn(S(=O)(=O)c2cccc(Cl)c2)n1	.	4	.	.	.	.
COc1ccc(C2C(C#N)=C(N)Oc3c2ccc2cccnc32)cc1OC (stereo unspecified)	0	3	6	102	.	.
COc1cc(OC)cc(-c2c(C#Cc3ccsc3)c3cc(-c4ccc5[nH]ccc5c4)ccc3n2C)c1	1	37*	-1	99	33	22*
COc1cccc(CN2CCC2(C)C(=O)Nc2cccc3cccnc23)c1OC (stereo unspecified)	-2	1	-3	98	.	.
Cc1cccc(N=C2NC(=O)/C(=C/C=C/c3ccco3)S2)c1C	-2	67*	-2	106	64*	31*
Cn1c2ccccc2c2cc(/C=N/NC(=O)c3cc(O)cc(O)c3)ccc21	-2	43*	10	102	34	18*
COc1ccc(CN(C)S(=O)(=O)c2nnc(NC(=O)c3cccc(C)c3)s2)cc1OC	2	67*	4	103	53*	17*
COc1ccc(-c2cc(-c3ccccc3)nc(SC(C)C(=O)O)c2C#N)cc1 (stereo unspecified)	-1	71*	-8	99	76*	38*
CCOc1ccc(Cc2nnc(SCC(=O)c3ccc(OC)cc3)o2)cc1	-1	-4	2	94	.	.
Cc1ccc(Cc2nnc(SCC(=O)Nc3c(C)cccc3C)[nH]c2=O)cc1	2	15	10	96	.	.
O=C(O)c1ccc(Nc2nc(-c3ccccc3)nc3ccccc23)cc1	1	37*	-1	101	23	5.5*
COc1ccc(NC(=S)N(Cc2cccc(Br)c2)CC2CCC(C(=O)O)CC2)cc1 (stereo unspecified)	0	21	-1	96	.	.
SMILES	PG9 Ab binder	rCAG binder	Exocytosis inh	ABCB6 inh MLPCN	rCAG binder conf	dCAG dye counter	others
CC1CCc2sc(NC(=O)C3CC(Cl)=CCC3C(=O)O)c(C#N)c2C1 (stereo unspecified)	-2	49*	-2	94	42*	13*
COc1ccc(CN2c3c(Br)cccc3C(=O)CS2(=O)=O)cc1	.	.	2	97	.	.
Cn1c(SCC(=O)Nc2nccs2)nnc1-c1ccc(S(=O)(=O)N2CCCC2)cc1	-1	-4	0	97	.	.
CC[N+]1(CC(O)COC2CC(C)CC(C)(C)C2)CCOCC1 (stereo unspecified)	-1	-3	4	100	.	.
Cc1ccc(NC(=S)N(Cc2ccc(Cl)cc2)Cc2ccc(C(=O)O)cc2)cc1Cl	-1	76*	2	94	69*	28*	dCAG dye DR=i
Cc1cc(NC(=O)C(=O)NCCN2CCN(S(C)(=O)=O)CC2)ccc1Br	1	2	1	96	.	.
O=C(N=Nc1c(O)[nH]c2ccc([N+](=O)[O-])cc12)c1ccccc1[N+](=O)[O-]	0	17	3	98	.	.
COc1cccc(-c2coc3cc4oc(=O)c(CCC(=O)O)c(C)c4cc23)c1	-1	47*	4	96	47*	14*
O=c1[nH]c2ccccc2nc1-c1c[nH]c2ccccc12	0	43*	0	92	16	14*
CC(C)C(NS(=O)(=O)c1cccc(C(F)(F)F)c1)C(=O)O (stereo unspecified)	-1	-2	-4	99	.	.
O=C(NC(=S)Nc1ccc(Cl)c(C(=O)O)c1)c1ccc(OCc2ccccc2)cc1	2	68*	8	99	62*	25*
O=S(=O)(Cc1ccccc1Cl)NCCc1ccc(F)cc1	1	-7	-8	100	.	.
COc1ccc([C@@H]2CC=C(C(=O)O)[C@H](c3cccc(Cl)c3)N2S(=O)(=O)c2ccc(Cl)cc2)cc1	-1	74*	-6	94	71*	33*	dCAG dye DR=i
COc1ccc(C(=O)N[C@H](C(=O)N2CCN(c3ccccc3F)CC2)C(C)C)cc1	-1	-5	-2	97	.	.
COc1ccc(CCC(=O)Nc2cc(S(=O)(=O)N3CCCCC3)ccc2N(C)C)cc1	0	2	3	100	.	.
COc1ccc(OCC2CCNCC2)cc1	-1	0	-12	98	.	.
Cc1ccc(-n2c(SCC(=O)Nc3ccc(S(=O)(=O)Nc4nccs4)cc3)nnc2-c2cccs2)cc1	.	71*	.	.	67*	25*
CCOc1cc(/C=C(\CC(=O)O)c2nc3ccccc3s2)ccc1OCC(=O)Nc1cccc(C(F)(F)F)c1	-1	67*	-4	99	53*	18*
Cc1nn(-c2ccc(F)cc2)c(Cl)c1/C=N/NC(=O)c1cccs1	1	1	-2	88	.	.
CCCCCC(=O)Nc1nc(C)c(-c2csc(Nc3cc(Cl)ccc3OC)n2)s1	0	39*	30	109	27	13*
